Rows were chosen to be rich in hits. Some 7.3% of all compounds tested hit in one or more screens of this group.
3T3 cytotox = Cytotoxic Profiling in NIH 3T3 Cell Line of Diverse Libraries Using Quantitative High-Throughput Screening; 4.3% of 94,000 active; Potency, µM (doses to about 96.7 µM), usual class: inhibitors; AID 1345082, 2018; NIH 3T3 viability, CellTiter-Glo ATP luminescence, 48-72 h; note: nearly all actives have a fitted effect of over 55% in size
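ATP-dependent luminescence (CellTiter-Glo) served as the viability signal for NIH 3T3 cells treated with compound for 48 or 72 hr at 37 °C.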
SNCA expr inh = Primary qHTS assay for inhibitors of alpha-synuclein gene (SNCA) expression; 0.17% of 140,000 active; Potency, µM (titrated, usually from 57.2 µM), hits mostly inhibitors; HEK-293 SNCA-luciferase knock-in, luminescence, 24 h; note: nearly all actives have a fitted effect of over 45% in size
HEK293 tox = Cytotoxic Profiling in HEK 293 Cell Line of Diverse Libraries Using Quantitative High-Throughput Screening; HEK 293 viability, ATP luminescence (CellTiter-Glo), 48-72 h; Potency, µM (doses to about 115 µM), actives largely listed as inhibitors; 6.6% of 94,000 active; note: nearly all actives have a fitted effect of over 60% in size
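ATP-coupled CellTiter-Glo luminescence served as viability read-out, recorded 10 min after reagent addition at room temperature. HEK 293 cells, 250 cells/well, had been incubated with pintool-transferred compound for 48 or 72 hr at 37 degree Celsius.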
FLuc inh-1 = Firefly luciferase inhibition profiling of diverse chemical library using quantitative high-throughput screening; Luciferin 4-monooxygenase (Photinus pyralis), P08659; purified P. pyralis luciferase, luminescence, biochemical; Potency, µM (doses to about 115 µM), actives largely listed as inhibitors; 2.5% of 76,000 active; AID 1347043, 2019; note: nearly all actives have a fitted effect of over 65% in size
Target sequence (P08659 whole entry, looked up): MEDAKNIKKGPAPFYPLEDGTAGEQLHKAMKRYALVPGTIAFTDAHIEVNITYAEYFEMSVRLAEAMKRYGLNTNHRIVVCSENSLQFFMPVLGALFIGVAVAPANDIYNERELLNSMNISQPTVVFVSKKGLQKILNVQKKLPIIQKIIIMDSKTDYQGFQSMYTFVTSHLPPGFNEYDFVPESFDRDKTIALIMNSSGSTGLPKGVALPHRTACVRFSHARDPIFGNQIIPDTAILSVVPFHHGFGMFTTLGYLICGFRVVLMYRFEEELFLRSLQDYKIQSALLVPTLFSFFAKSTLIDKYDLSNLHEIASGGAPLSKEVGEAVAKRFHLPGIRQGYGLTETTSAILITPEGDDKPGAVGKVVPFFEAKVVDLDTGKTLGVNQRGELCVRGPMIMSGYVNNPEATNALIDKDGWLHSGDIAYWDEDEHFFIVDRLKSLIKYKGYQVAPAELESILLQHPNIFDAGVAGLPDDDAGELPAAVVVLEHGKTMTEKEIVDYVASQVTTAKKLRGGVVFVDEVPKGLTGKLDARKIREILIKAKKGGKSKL
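Cell-free enzyme assay, 10nM P. pyralis luciferase, luciferin and ATP each at 10uM. Inhibition profiled over a 6-point titration, read as luminescence.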
IP6K1 inh = Primary qHTS assay for small molecule inhibitors of Inositol hexaphosphate kinase 1 (IP6K1); Inositol hexakisphosphate kinase 1 (Homo sapiens), Q92551; IP6K1 kinase, ADP-Glo luminescence, 2 h; stronger effect = lower value; activity change, % (series mostly up to about 58 µM); 0.81% of 140,000 active; AID 1645851, 2021; in the data active = activity change below about -25%
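ADP-Glo luminescence measures ADP made by human IP6K1 during a 2 h RT reaction with ATP/IP6 (mix at 1.3 mM/130 uM); top library doses 57.5 and 19.1 uM final.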
HEK293 viab = GF-AFC viability counterscreen for inhibitors of alpha-synuclein gene (SNCA) expression; HEK-293-SNCA-luc viability, GF-AFC fluorescence, 24 h; Potency, µM (doses to about 57.1 µM), most hits filed as cytotoxic; 0.12% of 150,000 active; note: nearly all actives have a fitted effect of over 30% in size
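HEK-293-SNCA-luc cells (1500/well) plated 24 h, then exposed 24 h to a dilution series; GF-AFC added 30 min at 37C, fluorescence 405/540 nm; normalised to medium-only and DMSO wells, Hill fit.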
FLuc SDR -ATP = Firefly luciferase (FLuc-C-HiBiT) SDR gain of signal screen - without ATP. shares compounds with FLuc inh-1. Purified FLuc-C-HiBiT, Nano-Glo HiBiT luminescence, no ATP. Potency, µM (titrated, usually from 32.7 µM), actives largely listed as activators. 7.8% of 1,300 active. AID 1963318, 2024; note: nearly all actives have a fitted effect of over 55% in size
FLuc SDR ATP = Firefly luciferase (FLuc-C-HiBiT) SDR gain of signal screen - plus ATP; shares compounds with FLuc inh-1; purified FLuc-C-HiBiT + ATP, HiBiT complementation luminescence; Potency, µM (top dose mostly 32.7 µM), hits mostly activators; 8.7% of 1,300 active;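 note: signal reports ligand binding via conformational change of the enzyme rather than luciferase catalysis; nearly all actives have a fitted effect of over 55% in size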
FLuc inh-2 = Firefly luciferase (FLuc-C-HiBiT) enzymatic inhibition screen - Functional assay; shares compounds with FLuc inh-1; purified FLuc-C-HiBiT enzyme, luciferin luminescence; Potency, µM (doses to about 32.7 µM), hits mostly inhibitors; 42% of 1,300 active; note: nearly all actives have a fitted effect of over 70% in size
Numbers stand for hits; – = inactive; ? = inconclusive; · = not tested or not shown; [ ] = remark or other dose. Unless noted, calls come from the whole dose curve; as a rule, active = well fitted curve in the direction sought with a large enough effect; inconclusive = small, poorly fitted or top-dose-only effect, or another doubt; inactive = no such curve, though single readings can be large; an effect the other way counts as inactive or inconclusive.

SMILES | 3T3 cytotox | SNCA expr inh | HEK293 tox | FLuc inh-1 | IP6K1 inh | HEK293 viab | FLuc SDR -ATP | FLuc SDR ATP | FLuc inh-2
O=C(NCc1ccccc1F)C1CCN(C(=O)c2ncn3c2COC(c2ccccc2)C3)CC1 (centres undefined) | – | – | – | 10µM | – | – | – | ? | 3.5µM
O=c1c2nc(-c3ccccc3C(F)(F)F)ccc2ncn1C1CC1 | ? | – | – | – | – | – | · | · | ·
Cc1oc(-c2ccccc2F)nc1Cn1c(SCc2cccc(Cl)c2)nc2ccncc21 | · | ? | · | · | – | – | · | · | ·
Cc1ccc(-c2ncc3c(n2)OCCN(Cc2ccc(F)cc2F)C3=O)cc1 | ? | – | – | 3.2µM | – | – | – | – | –
Cc1ccc(CN2C(=O)OC(c3cccc(NC(=O)c4ccccc4)c3)C2C(=O)NCCC(C)C)cc1 (centres undefined) | ? | – | ? | – | – | ? | · | · | ·
CNC(=O)c1cc(C2CC2)nc2c1c(C1CCCN1C(=O)NC(C)C)nn2C (centres undefined) | – | · | – | · | – | · | · | · | ·
CCN1C(=O)C2(CCN(S(=O)(=O)Cc3ccccc3Cl)CC2)c2ccccc21 | – | – | ? | – | – | – | · | · | ·
Cc1cc2c(-c3cccc(O)c3)nc(-c3c(C)noc3C)cc2[nH]1 | 35.5µM | – | 44.7µM | – | – | – | · | · | ·
CCN1c2cc(C(=O)Nc3ccc4c(c3)OCCO4)ccc2C(=O)N2CCCCCC21 (centres undefined) | ? | ? | 18µM | 11µM | – | –[12.5 µM] | – | – | ?
COc1ccccc1/C=C/CN1CCCC(CNC(=O)COc2ccccc2OC)C1 (centres undefined) | ? | – | ? | – | – | – | · | · | ·
Cc1ccc(CCNC(=O)c2cnc3c(C)cccn3c2=O)cc1 | · | – | · | · | – | – | · | · | ·
CC1=C[C@@H](CN2CCC(O)CC2)[C@H](C(C)C)C[C@H]1Cc1nnc(-c2ccc([N+](=O)[O-])cc2)o1 | ? | – | ? | – | – | – | · | · | ·
O=C(Nc1cc(-c2ccncc2)nn1-c1ccccc1)c1ccc(C(F)(F)F)cc1 | 31.6µM | ? | ? | · | – | – | · | · | ·
O=C(Nc1ccc([C@H]2OCC(=O)N(Cc3ccncc3)[C@@H]2CO)cc1)c1ccc(C(F)(F)F)cc1 | ? | – | 20µM | 13µM | – | – | – | – | ?
CCOc1ccccc1CN1C[C@@H](CO)[C@H](C(=O)N(C)C)C1 | – | – | ? | – | – | – | · | · | ·
Cc1ncccc1C(=O)N1CC(Oc2ccc(-c3nc(-c4ccccc4)no3)cc2)C1 | ? | – | 12.6µM | 1µM | – | ? | – | ? | 6.24µM
Cn1ccc2c(C(=O)NCc3cccnc3)nc(-c3ccccc3C#N)cc21 | 25µM | – | – | – | – | – | · | · | ·
Cc1csc(NC(=O)c2nc3c(o2)CCN(Cc2cccc(F)c2)CC3)n1 | ? | – | 50µM | 2.8µM | – | – | – | ? | 14µM
CSc1ccc(-c2cccc(C(=O)NCC(=O)NCCc3ccccc3)c2)cc1 | ? | – | ? | · | – | – | · | · | ·
O=C(O)C[C@@H]1CCN(C(=O)c2cccs2)C[C@@H]1CCN1CCN(c2ccc(F)cc2)CC1 | – | – | – | – | – | – | · | · | ·
CCOc1ccc(C(=O)N2CCC(Cc3nc(-c4cccc(OC)c4)no3)CC2)cc1 | ? | – | ? | – | – | – | · | · | ·
CCN1c2cc(C(=O)Nc3ccc4c(c3)OCCO4)ccc2C(=O)N2CCCC21 (centres undefined) | ? | – | ? | 5µM | – | –[12.5 µM] | – | – | ?
CC(C)(CC(=O)O)CC(=O)N1Cc2[nH]cnc2C[C@H]1c1nc(Cc2ccccc2)no1 | – | – | – | – | – | – | – | – | –
O=C(Cn1ccn2nc3c(c2c1=O)CCCC3)NC1CCCC1 | – | – | – | – | – | – | · | · | ·
O=C(c1ccccn1)N1CCC(Oc2ccc(-c3noc(-c4ccccc4)n3)cc2)C1 (centres undefined) | ? | – | 22.4µM | 11.2µM | – | – | – | – | ?
SMILES | 3T3 cytotox | SNCA expr inh | HEK293 tox | FLuc inh-1 | IP6K1 inh | HEK293 viab | FLuc SDR -ATP | FLuc SDR ATP | FLuc inh-2
O=C1CC2(CCN(CC3CC3)CC2)Oc2cc(Cl)ccc21 | – | – | ? | 3.16µM | – | – | – | – | ?
O=C(CNC(=O)c1cccc(-c2ccsc2)c1)NCC(F)F | – | – | – | · | – | –[12.5 µM] | · | · | ·
CN(C)c1ccc(CN2CCCC3(C2)C(=NC2CCCCC2)NC(=O)N3c2cccnc2)cc1 (centres undefined) | – | – | ? | · | – | – | · | · | ·
O=C(O)c1cnc(NCc2ccccn2)nc1-c1cccc(Cl)c1 | – | – | – | – | – | – | · | · | ·
CCOc1ccc(C(=O)Nc2onc3c2CCCC3)cc1 | · | – | · | · | – | – | ? | 7µM | 2µM
O=C(C[C@@H]1CCNC[C@@H]1Cc1cc(COc2ccccc2)on1)NCc1ccc(F)cc1 | ? | – | ? | – | – | – | · | · | ·
COc1ccc(-c2cc(N3CCCC(NC(=O)c4cccc5[nH]ccc45)C3)n[nH]2)cc1 (centres undefined) | 35µM | – | 45µM | 14µM | – | ? | – | – | ?
Cc1nn(-c2ccc(C(C)C)cc2)c(C)c1[C@@H]1C=C[C@@H](NCc2ccccc2)C1 | 11.2µM | – | 25.1µM | 63.1µM | – | ? | · | · | ·
Fc1cccc(-c2cnc(Nc3ccc(N4CCOCC4)cc3)c3c2CCO3)c1 | ? | – | ? | 10µM | – | – | – | – | ?
CCc1nc2c(c(-c3ccc(Cl)cc3)n1)CN(C(=O)COC)CC2 | – | – | – | – | – | – | · | · | ·
Cc1ccc2nc(-c3ccc(NC(=O)Cc4ccccc4)cc3)sc2c1 | · | – | · | · | – | – | – | – | ?
Clc1ccc(-c2cnc([C@@H]3COCCN3C3CCNCC3)[nH]2)s1 | – | – | ? | – | – | – | · | · | ·
CC(C)N(C)C(=O)Cn1ncc(N(C)CCc2ccccc2)cc1=O | – | – | – | – | – | – | · | · | ·
COc1ccc(OCc2nc3c(n2Cc2ccccc2)C(=O)N(Cc2ccccc2F)CCN3)cc1OC | ? | – | ? | – | – | ? | · | · | ·
